PubChem BioAssay (EPA / NIEHS)
Several values for one entry are separate records, joined by “and”; a condition that tells them apart may be missing. Equal entries are not always repeated. Some compounds were tested as several samples or in several runs, with calls that do not always agree. Activity calls are given as the source filed them. The calls were made as follows: active = hit-call score of the fitted dose curve at least 0.9, where 1 is the maximum; inactive = score below 0.9.

Experiments:
[1] = ATG_ISRE_CIS: Attagene CIS-FACTORIAL HepG2 Assay for human Interferon Regulatory Factor 1 (IRF1) binding to an Interferon-Stimulated Response Element (ISRE) (AID 2282948); details: HepG2 ISRE cis-reporter (Attagene), mRNA transcription readout; actives raise or lower the signal
How it was run: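 Transfected HepG2 (multiple reporter transcription units, cis elements) dosed 24 h. RNA → oligo(dT) RT → PCR → 6-FAM primer extension → HpaI → CE. DMSO = negative control/baseline.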

[2] = ATG_M_32_CIS: Attagene CIS-FACTORIAL HepG2 Assay for M32 Transcription Factor (Internal Marker) (AID 2282949); details: HepG2 Attagene cis-factorial M32 reporter, mRNA; actives raise or lower the signal;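 also: background control marker of the multiplexed CIS panel rather than a real target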
How it was run: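 HepG2 cells transiently transfected with multiplexed cis-regulated reporter units, dosed 24 h. Reporter mRNA quantified by RT-PCR, 6-FAM labelling, HpaI digestion and capillary electrophoresis; bidirectional fit vs DMSO.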

[3] = ATG_M_06_CIS: Attagene CIS-FACTORIAL HepG2 Assay for M06 Transcription Factor (Internal Marker) (AID 2282950); details: HepG2 Attagene CIS-FACTORIAL M06 internal marker reporter; actives raise or lower the signal
How it was run: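 HepG2 liver cells, 24 h exposure. Reporter transcripts from transfected cis-element constructs quantified by RT-PCR/capillary electrophoresis fluorescence. Bidirectional curve fit against DMSO.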

[4] = target: Hypoxia-inducible factor 1-alpha (Homo sapiens) (UniProt Q16665); test: ATG_HIF1a_CIS: Attagene CIS-FACTORIAL HepG2 Assay for human Hypoxia Inducible Factor 1 (HIF1A) (AID 2282951); details: HepG2 Attagene cis-factorial HIF1a reporter transcription; actives raise or lower the signal
How it was run: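 Fluorescence intensity of capillary-separated, 6-FAM-labelled reporter amplicons gives mRNA induction in HepG2 cells carrying transfected cis-promoter reporter units; cells exposed 24 h, responses fitted up or down from DMSO.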

[5] = target: Hepatocyte nuclear factor 6 (Homo sapiens) (UniProt Q9UBC0); test: ATG_HNF6_CIS: Attagene CIS-FACTORIAL HepG2 Assay for human Hepatocyte Nuclear Factor 6 (HNF6) (AID 2282952); details: HepG2 Attagene cis-factorial HNF6 reporter transcription; actives raise or lower the signal
How it was run: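 HepG2 cells transiently transfected with cis-element-driven multiple reporter transcription units, dosed 24 h; reporter mRNA quantified by RT-PCR, FAM primer extension, HpaI digestion and capillary electrophoresis; bidirectional fit versus DMSO baseline.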

[6] = target: Heat shock factor protein 1 (Homo sapiens) (UniProt Q00613); test: ATG_HSE_CIS: Attagene CIS-FACTORIAL HepG2 Assay for human Heat Shock Transcription Factor 1 (HSE) (AID 2282953); details: HepG2 HSE cis-reporter, Attagene RNA transcription; actives raise or lower the signal
How it was run: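 Endogenous transcription factor activity captured via cis-promoter reporter units transfected into HepG2; treatment lasted 24 h. Fluorescence intensity of reporter fragments analysed with bidirectional curve fitting, DMSO baseline.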

[7] = ATG_PBREM_CIS: Attagene CIS-FACTORIAL HepG2 Assay for human Phenobarbital-responsive Enhancer Module (PBREM) (AID 2282955); details: HepG2 PBREM cis-reporter, Attagene multiplexed transcription; actives raise or lower the signal
How it was run: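 Cells were transfected with cis-element reporter units and treated for 24 h, after which RNA was extracted and reporter transcripts measured by RT-PCR and capillary electrophoresis.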

[8] = target: Paired box protein Pax-6 (Homo sapiens) (UniProt P26367); test: ATG_Pax6_CIS: Attagene CIS-FACTORIAL HepG2 Assay for human Paired Box 6 (PAX6) (AID 2282956); details: HepG2 CIS-FACTORIAL PAX6 reporter transcription, RNA readout; actives raise or lower the signal
How it was run: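 Transient MRTU transfection of HepG2 → compound exposure 24 h → TriZol RNA, oligo(dT) RT → PCR, 6-FAM primer extension, HpaI cut → capillary electrophoresis; activity fitted both directions against DMSO.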

[9] = ATG_PXRE_CIS: Attagene CIS-FACTORIAL HepG2 Assay for human Pregnane X Receptor Element (PXRE) (AID 2282957); details: HepG2 Attagene CIS-FACTORIAL PXRE reporter, mRNA; actives raise or lower the signal
How it was run: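 HepG2 cells transiently transfected with cis-regulated multiple reporter transcription units; endogenous factor activity measured as reporter mRNA 24 h after dosing. RT-PCR, fluorescent primer extension, HpaI digestion, capillary electrophoresis; bidirectional fit versus DMSO baseline.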

[10] = ATG_PPRE_CIS: Attagene CIS-FACTORIAL HepG2 Assay for human Peroxisome Proliferator-activated Response Element (PPRE) (AID 2282958); details: HepG2 PPRE cis-element reporter, Attagene transcription factor profiling; actives raise or lower the signal
How it was run: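 In this cell-based multiplex, a PPRE cis element drives a reporter sequence in transiently transfected HepG2 cells. Following 24 h treatment, labeled cDNA amplicons are sized and quantified by capillary electrophoresis, with DMSO defining baseline.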

[11] = ATG_RORE_CIS: Attagene CIS-FACTORIAL HepG2 Assay for human RAR-related Orphan Receptor Element (RORE) (AID 2282959); details: HepG2 Attagene cis-factorial RORE reporter, mRNA; actives raise or lower the signal
How it was run: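 Endogenous factor activity at a cis response element is read as reporter transcript levels in HepG2 cells, 24 h post-dose. Transcripts are quantified by RT-PCR with capillary electrophoresis, and data fitted in both directions against DMSO.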

[12] = ATG_SREBP_CIS: Attagene CIS-FACTORIAL HepG2 Assay for human Sterol Regulatory Element Binding (SREBP) (AID 2282962); details: HepG2 Attagene cis-factorial SREBP reporter, mRNA; actives raise or lower the signal
How it was run: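 Transfected HepG2 (cis-regulated reporter library, endogenous TFs) → compound 24 h → total RNA → oligo(dT) RT → reporter-specific PCR → FAM primer extension, HpaI cut → CE fluorescence. Fit bidirectional vs DMSO.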

[13] = target: Signal transducer and activator of transcription 3 (Homo sapiens) (UniProt P40763); test: ATG_STAT3_CIS: Attagene CIS-FACTORIAL HepG2 Assay for human Signal Transducer and Activator of Transcription 3 (STAT3) (AID 2282963); details: HepG2, Attagene cis-factorial STAT3 reporter transcription; actives raise or lower the signal
How it was run: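 Transcript-level reporter assay. HepG2 transient MRTU transfection, 24 h exposure, fluorescence detection after RT-PCR and CE; DMSO baseline.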

[14] = ATG_TA_CIS: Attagene CIS-FACTORIAL HepG2 Assay for human TA Basal Promoter (AID 2282964); details: HepG2 Attagene CIS-factorial TA basal promoter reporter; actives raise or lower the signal
How it was run: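 Fluorescence from labelled RT-PCR reporter fragments, separated by capillary electrophoresis, gives the signal. Cells: HepG2 transiently carrying multiple reporter units, 24 h chemical dosing. Gain or loss relative to DMSO.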

[15] = ATG_TCF_b_cat_CIS: Attagene CIS-FACTORIAL HepG2 Assay for human T-Cell-Factor with beta-catenin (TCF/b-cat) (AID 2282965); details: HepG2 TCF/beta-catenin cis-reporter transcription, actives raise or lower the signal
How it was run: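 Using capillary electrophoresis as the read-out, labelled reporter cDNA fragments from transiently transfected HepG2 were sized and quantified. Exposure lasted 24 hours; activity in either direction was referenced to DMSO.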

[16] = ATG_Sox_CIS: Attagene CIS-FACTORIAL HepG2 Assay for human SRY-box transcription factor (SOX) (AID 2282960); details: HepG2 Attagene cis-factorial SOX reporter, mRNA; actives raise or lower the signal
How it was run: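 Measures mRNA induction of a SOX1-associated reporter in HepG2 after 24 h dosing. Fluorescently labelled RT-PCR fragments are separated by capillary electrophoresis, and gain or loss relative to DMSO control is fitted.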

[17] = target: Transcription factor Sp1 (Homo sapiens) (UniProt P08047); test: ATG_Sp1_CIS: Attagene CIS-FACTORIAL HepG2 Assay for human Specificity Protein 1 (Sp1) (AID 2282961); details: HepG2 Sp1 cis-reporter transcription, actives raise or lower the signal
How it was run: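 Cells: HepG2, transiently transfected with cis-regulated multiplexed reporters. Exposure: 24 h. Detection: reporter transcripts amplified, fluorescently labeled, restriction-digested and sized by capillary electrophoresis. Analysis: bidirectional fit relative to DMSO.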

[18] = ATG_GRE_CIS: Attagene CIS-FACTORIAL HepG2 Assay for human Glucocorticoid Response Elements (GRE) (AID 2282947); details: HepG2 GRE cis-reporter, Attagene multiplex mRNA; actives raise or lower the signal
How it was run: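 Following 24 h chemical exposure of transiently transfected HepG2 cells, total RNA was reverse-transcribed and reporter cDNA amplified, fluorescently labelled and sized by capillary electrophoresis. Signal gain or loss was fitted relative to DMSO vehicle.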

[19] = ATG_MRE_CIS: Attagene CIS-FACTORIAL HepG2 Assay for human Metal Responsive Element (MRE) (AID 2282954); details: HepG2 MRE cis-reporter transcription, Attagene multiplex; actives raise or lower the signal
How it was run: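 Step one: transfect HepG2 with cis-regulated reporter units. Step two: dose 24 h. Step three: isolate RNA, RT-PCR, 6-FAM label, HpaI digest, capillary electrophoresis. Fit bidirectionally to DMSO.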

Measured: AC50

Sequence of Transcription factor Sp1 (Homo sapiens) (P08047 whole entry, looked up): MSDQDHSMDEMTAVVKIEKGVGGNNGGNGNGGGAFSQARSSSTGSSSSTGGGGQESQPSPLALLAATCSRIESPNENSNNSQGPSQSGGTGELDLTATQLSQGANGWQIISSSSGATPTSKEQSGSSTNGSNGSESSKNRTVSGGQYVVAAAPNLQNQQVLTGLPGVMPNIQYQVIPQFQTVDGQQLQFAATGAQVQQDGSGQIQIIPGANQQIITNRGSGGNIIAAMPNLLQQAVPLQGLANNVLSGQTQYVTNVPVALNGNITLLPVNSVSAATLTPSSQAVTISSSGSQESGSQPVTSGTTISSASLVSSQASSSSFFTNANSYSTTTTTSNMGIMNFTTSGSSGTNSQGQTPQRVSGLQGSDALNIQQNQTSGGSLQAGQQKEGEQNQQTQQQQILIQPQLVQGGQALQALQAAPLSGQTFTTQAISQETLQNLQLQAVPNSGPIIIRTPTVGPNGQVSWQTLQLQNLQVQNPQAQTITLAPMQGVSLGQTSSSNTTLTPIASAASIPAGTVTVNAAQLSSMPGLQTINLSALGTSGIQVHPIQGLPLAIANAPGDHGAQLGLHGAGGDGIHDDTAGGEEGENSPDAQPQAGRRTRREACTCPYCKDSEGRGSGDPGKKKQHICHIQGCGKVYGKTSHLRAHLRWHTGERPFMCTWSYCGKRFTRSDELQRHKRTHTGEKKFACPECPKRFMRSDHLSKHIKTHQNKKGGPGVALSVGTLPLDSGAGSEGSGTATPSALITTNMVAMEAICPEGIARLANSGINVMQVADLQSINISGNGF
Sequence of Paired box protein Pax-6 (Homo sapiens) (P26367 whole entry, looked up): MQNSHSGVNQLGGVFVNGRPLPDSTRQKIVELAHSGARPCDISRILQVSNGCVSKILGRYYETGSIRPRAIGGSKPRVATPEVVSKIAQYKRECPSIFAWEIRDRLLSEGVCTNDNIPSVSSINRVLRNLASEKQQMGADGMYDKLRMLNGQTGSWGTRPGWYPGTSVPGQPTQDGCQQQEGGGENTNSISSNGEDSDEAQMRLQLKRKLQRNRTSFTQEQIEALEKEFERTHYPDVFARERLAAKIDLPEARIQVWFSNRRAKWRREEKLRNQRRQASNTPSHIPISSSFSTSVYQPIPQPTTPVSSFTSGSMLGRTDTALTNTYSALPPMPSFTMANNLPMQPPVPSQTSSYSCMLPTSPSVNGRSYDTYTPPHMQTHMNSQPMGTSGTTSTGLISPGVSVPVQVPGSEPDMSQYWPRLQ
Sequence of Signal transducer and activator of transcription 3 (Homo sapiens) (P40763 whole entry, looked up): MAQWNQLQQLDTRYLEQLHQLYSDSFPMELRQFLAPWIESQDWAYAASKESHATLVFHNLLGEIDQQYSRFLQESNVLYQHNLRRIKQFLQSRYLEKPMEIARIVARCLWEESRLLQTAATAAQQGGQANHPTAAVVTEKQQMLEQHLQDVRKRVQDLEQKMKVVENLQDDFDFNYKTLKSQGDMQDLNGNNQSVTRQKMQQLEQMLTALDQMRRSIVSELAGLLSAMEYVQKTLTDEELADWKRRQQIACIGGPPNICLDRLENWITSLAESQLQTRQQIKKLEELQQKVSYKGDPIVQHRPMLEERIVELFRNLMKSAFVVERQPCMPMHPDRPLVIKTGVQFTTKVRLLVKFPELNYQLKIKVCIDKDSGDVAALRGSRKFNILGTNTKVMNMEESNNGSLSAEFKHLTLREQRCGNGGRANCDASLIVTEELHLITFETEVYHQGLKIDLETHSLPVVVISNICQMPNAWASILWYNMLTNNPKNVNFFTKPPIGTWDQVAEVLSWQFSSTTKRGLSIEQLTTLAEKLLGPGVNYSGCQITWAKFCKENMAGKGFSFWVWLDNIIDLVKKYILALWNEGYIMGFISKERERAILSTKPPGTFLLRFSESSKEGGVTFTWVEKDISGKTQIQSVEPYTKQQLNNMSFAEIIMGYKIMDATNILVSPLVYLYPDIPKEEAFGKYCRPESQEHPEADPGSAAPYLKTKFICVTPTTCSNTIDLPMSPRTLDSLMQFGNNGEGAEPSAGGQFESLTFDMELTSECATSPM
Sequence of Hepatocyte nuclear factor 6 (Homo sapiens) (Q9UBC0 whole entry, looked up): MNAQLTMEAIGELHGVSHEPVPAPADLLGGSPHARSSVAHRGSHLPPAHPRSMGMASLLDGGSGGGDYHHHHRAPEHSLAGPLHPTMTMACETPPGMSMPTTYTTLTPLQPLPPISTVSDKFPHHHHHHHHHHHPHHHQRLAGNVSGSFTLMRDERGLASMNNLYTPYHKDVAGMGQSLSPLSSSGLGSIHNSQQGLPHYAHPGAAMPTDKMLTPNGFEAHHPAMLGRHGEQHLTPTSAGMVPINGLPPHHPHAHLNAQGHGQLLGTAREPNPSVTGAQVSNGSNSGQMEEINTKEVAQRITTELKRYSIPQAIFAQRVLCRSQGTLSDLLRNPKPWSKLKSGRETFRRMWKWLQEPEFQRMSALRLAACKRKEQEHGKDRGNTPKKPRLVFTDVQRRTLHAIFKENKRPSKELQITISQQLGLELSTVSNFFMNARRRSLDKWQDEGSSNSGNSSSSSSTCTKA
Sequence of Heat shock factor protein 1 (Homo sapiens) (Q00613 whole entry, looked up, the tested form may be a part): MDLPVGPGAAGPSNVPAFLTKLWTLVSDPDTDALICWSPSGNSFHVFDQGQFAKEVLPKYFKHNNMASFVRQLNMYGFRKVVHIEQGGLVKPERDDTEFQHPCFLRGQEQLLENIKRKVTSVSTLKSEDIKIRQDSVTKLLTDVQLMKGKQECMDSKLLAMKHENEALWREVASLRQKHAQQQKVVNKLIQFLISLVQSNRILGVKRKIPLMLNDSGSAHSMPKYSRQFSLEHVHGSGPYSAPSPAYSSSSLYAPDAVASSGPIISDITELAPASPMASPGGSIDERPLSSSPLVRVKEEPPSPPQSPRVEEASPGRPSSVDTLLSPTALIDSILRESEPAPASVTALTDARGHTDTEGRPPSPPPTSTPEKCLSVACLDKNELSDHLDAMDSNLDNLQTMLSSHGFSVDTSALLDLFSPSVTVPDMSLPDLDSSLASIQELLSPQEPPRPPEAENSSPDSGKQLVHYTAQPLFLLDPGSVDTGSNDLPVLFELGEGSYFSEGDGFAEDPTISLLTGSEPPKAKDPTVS
Sequence of Hypoxia-inducible factor 1-alpha (Homo sapiens) (Q16665 whole entry, looked up): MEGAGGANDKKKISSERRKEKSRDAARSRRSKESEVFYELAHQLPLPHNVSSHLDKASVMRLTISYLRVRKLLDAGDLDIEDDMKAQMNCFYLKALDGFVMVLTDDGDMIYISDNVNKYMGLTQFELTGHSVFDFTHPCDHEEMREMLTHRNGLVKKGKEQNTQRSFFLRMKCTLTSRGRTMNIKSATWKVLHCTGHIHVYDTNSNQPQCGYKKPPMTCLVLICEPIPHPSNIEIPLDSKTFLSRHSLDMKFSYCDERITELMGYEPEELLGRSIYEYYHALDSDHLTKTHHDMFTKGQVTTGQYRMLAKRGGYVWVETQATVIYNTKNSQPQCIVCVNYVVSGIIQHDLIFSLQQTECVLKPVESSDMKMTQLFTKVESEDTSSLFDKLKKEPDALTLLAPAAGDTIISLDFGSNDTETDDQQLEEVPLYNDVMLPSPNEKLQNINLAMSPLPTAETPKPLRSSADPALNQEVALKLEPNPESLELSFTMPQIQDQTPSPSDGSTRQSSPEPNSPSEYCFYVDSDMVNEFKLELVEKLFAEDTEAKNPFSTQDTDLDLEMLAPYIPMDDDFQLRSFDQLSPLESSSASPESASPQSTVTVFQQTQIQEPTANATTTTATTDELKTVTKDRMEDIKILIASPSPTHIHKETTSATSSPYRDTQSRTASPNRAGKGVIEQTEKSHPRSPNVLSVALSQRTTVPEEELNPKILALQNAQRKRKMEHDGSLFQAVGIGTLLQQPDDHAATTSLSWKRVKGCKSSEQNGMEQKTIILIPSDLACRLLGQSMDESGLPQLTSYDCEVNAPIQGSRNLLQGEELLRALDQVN

NC1CCCCC1
not listed: [16] | [17] | [18] | [19]
inactive: all other assays above

O=NO
not listed: [18] | [19]
inactive: all other assays above

CC(=O)[C@@]1(O)CC[C@H]2[C@@H]3CCC4=CC(=O)CC[C@]4(C)[C@H]3CC[C@@]21C
active: [12] 11.1 µM
inactive: [18] | [1] | [2] | [3] | [5] | [6] | [19] | [8] | [9] | [11] | [12] | [13] | [14] | [15]

COC(=O)[C@H]1[C@H]2C[C@@H]3c4[nH]c5cc(OC)ccc5c4CCN3C[C@H]2C[C@@H](OC(=O)c2cc(OC)c(OC)c(OC)c2)[C@@H]1OC
active: [19] 3.49 µM | [8] 8.41 µM | [12] 3.96 µM | [15] 7.31 µM
not listed: [4] | [7] | [9] | [17]
inactive: all other assays above

CCC(C)N(C)C(=O)c1cc2ccccc2c(-c2ccccc2Cl)n1 (stereo not drawn)
active: [1] 89 µM | [6] 101 µM | [8] 63 µM | [9] 0.135 µM | [10] 106 µM | [11] 46.9 µM | [14] 44.3 µM | [15] 41.7 µM
inactive: [2] | [3] | [5] | [17] | [12] | [13]

C#CC(O)C(CC)CCCC (stereo not drawn)
active: [2] 157 µM | [5] 144 µM | [9] 15 µM | [17] 154 µM | [15] 67.9 µM
not listed: [10] | [16] | [19]
inactive: all other assays above

CC(=O)O[C@]1(C(C)=O)CC[C@H]2[C@@H]3C=C(Cl)C4=CC(=O)[C@@H]5C[C@@H]5[C@]4(C)[C@H]3CC[C@@]21C
inactive: [1] | [2] | [3] | [5] | [6] | [8] | [9] | [10] | [11] | [12] | [14] | [15]
active: [1] 77.5 µM | [5] 165 µM and 57.2 µM | [6] 83.8 µM [middle of 4 runs] | [8] 27.3 µM and 66.1 µM and 100 µM | [9] 184 µM and 142 µM and 61.5 µM | [12] 29.5 µM and 52.1 µM and 34.3 µM | [14] 54.5 µM

CC(C)(C)c1ccccc1
not listed: [10] | [13] | [18]
inactive: all other assays above

CC(N)=O
active: [6] 133 µM | [9] 28.9 µM
inactive: [18] | [1] | [2] | [3] | [5] | [6] | [19] | [8] | [9] | [11] | [17] | [12] | [14] | [15]

NCCOCCOCCN
not listed: [10] | [16] | [19]
inactive: all other assays above

Oc1ccc(O)cc1
active: [10] 62.5 µM | [17] 29.1 µM
not listed: [4] | [16]
inactive: all other assays above

CO[C@@H]1COCC[C@@H]1N[C@@H]1CC[C@@](C(=O)N2CCc3ncc(C(F)(F)F)cc3C2)(C(C)C)C1
active: [12] 77.7 µM
not listed: [16] | [19]
inactive: all other assays above

CS(=O)(=O)c1ccc([C@@H](C[C@H]2CCC(=O)C2)C(=O)Nc2cnccn2)cc1Cl
not listed: [6] | [13] | [16]
inactive: all other assays above

CC(=O)O
not listed: [6] | [7] | [10] | [11] | [18]
inactive: all other assays above
